Data reported in PubChem BioAssay AID504834 (National Center for Advancing Translational Sciences (NCATS), 2011).
Out of some 320,000 compounds screened, about 22,000 (6.9%) were called active. Entries that show only a call come without a potency. Inconclusive results (about 27%) are left out. For the sample, actives were picked, then their nearest neighbours and some compounds at random. Values without a mark were called inactive. The call rests on the fitted dose curve; in most records, active means well fitted inhibition curve with a large enough effect; inconclusive means small, poorly fitted or top-dose-only effect, or another doubt; inactive means no such curve, though single readings can be large or run the other way.

test: Primary qHTS for delayed death inhibitors of the malarial parasite plastid, 96 hour incubation; settings: P. falciparum luciferase reporter growth; series mostly up to 28.7 µM
Procedure, shortened: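 Two parasite generations (96 h, 37 C, 5% CO2) of compound exposure in infected erythrocytes (0.05% parasitemia, 2% hematocrit). Luciferase-reporter P. falciparum; decreased luminescence indicates inhibited growth, aimed at apicoplast-acting delayed death.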
Potency means the concentration at half of the fitted maximal effect.

Row | Structure (SMILES) | Potency | activity change, negative = inhibition
1 | CN(C)C(=O)Cn1c(=O)n(S(=O)(=O)c2ccccc2)c2ccccc21 | inactive | 
2 | CC1CCCCN1C(=S)NCc1ccccc1 (configuration not stated) | inactive | 
3 | O=C(O)c1ccccc1NC(=O)c1ccccc1-c1ccccc1C(=O)O | inactive | 
4 | CCOC(=O)C1CN(S(=O)(=O)c2ccc(OC)cc2)c2cc(Cl)ccc2O1 (configuration not stated) | inactive | 
5 | CSc1ccccc1NC(=O)c1cc(C2CC2)on1 | 7.38 µM (active) | 
6 | COc1ccc([N+](=O)[O-])cc1N(CC(=O)Nc1ccccc1C(=O)N1CCOCC1)S(C)(=O)=O | inactive | 
7 | COc1ccc2oc(=O)c(C(=O)NCc3ccccn3)cc2c1 | inactive | 
8 | Fc1ccc(-c2csc(-c3ccc(C4SCCS4)cc3)n2)cc1F | inactive | 
9 | CCC(=O)N(Cc1ccccc1)c1ccccn1 | inactive | 
10 | CCCCN(CC(=O)Nc1cccc(S(=O)(=O)N2CCCC2)c1)Cc1nc2ccccc2c(=O)[nH]1 | 5.86 µM (active) | 
11 | O=C(NCc1cccnc1)c1nc(-c2cccs2)no1 |  | 112% [at 5.75 µM]
12 | CCCOC1CCCN(C(=O)c2cc(COc3cncc(Cl)c3)on2)C1 (configuration not stated) | inactive | 
13 | CC(C)(C)N(CC#CCC(O)(c1ccccc1)C1CCCC1)CCO (configuration not stated) | inactive | 
14 | Cc1onc(-c2c(Cl)cccc2Cl)c1C(=O)c1c[nH]c(C(=O)NC2CC2)c1 | inactive | 
15 | CCC(C)(C)NC(=O)C(c1ccc(O)cc1)N(Cc1ccco1)C(=O)CCC(=O)Nc1ccccn1 (configuration not stated) | inactive | 
16 | CC1CCCCC12NC(=O)N(CC(=O)OCC(=O)NCc1ccc(F)cc1)C2=O (configuration not stated) | inactive | 
17 | C=CCn1c(SCc2cc(C(=O)OC)c(C)o2)nnc1-c1ccncc1 |  | -0.417% [at 5.75 µM]
18 | CCOc1ccc(/C=C/C(=O)N(CC)CC(=O)NCc2cccs2)cc1OC | inactive | 
19 | COC(=O)c1ccc(CN2C(=O)NC(c3ccccc3)(c3ccccc3)C2=O)o1 | inactive | 
20 | Cc1cccc(OCC(=O)Nc2ccccc2F)c1 | inactive | 
21 | COc1ccccc1C(=O)NCCC(=O)NN1C(=O)NC2(CCCCC2)C1=O | inactive | 

Row | Structure (SMILES) | Potency | activity change, negative = inhibition
22 | CN(CC#CCC(c1ccccc1)c1ccccc1)C(C)(C)C | 4.65 µM (active) | 
23 | CCOC(=O)CNC(=O)c1nn(-c2cccc(OC)c2)c(=O)c2ccccc12 | inactive | 
24 | CC(=O)NC(=O)c1ccccc1O | 5.36 µM (active) | 
25 | COCCN1C(=O)N[C@@H](c2ccccc2)C(C(=O)OC)=C1C | inactive | 
26 | O=C(CSc1nc(Nc2ccccc2)nc(N2CCOCC2)n1)Nc1cc(Cl)ccc1O | 5.22 µM (active) | 
27 | COc1cc(C(c2c(NC(=O)c3ccco3)sc(C)c2C)N2CCOCC2)cc(OC)c1OC (configuration not stated) | 3.7 µM (active) | 
28 | CN(CC(=O)Nc1ccccc1C(F)(F)F)C(=O)Cc1ccccc1F | inactive | 
29 | Cc1nc(-c2ccc(F)cc2)c(CC(=O)N2CCN(S(=O)(=O)c3ccc(F)cc3)CC2)s1 | 13.1 µM (active) | 
30 | O=C(N/N=C/c1sc(N2CCCCC2)nc1-c1cccs1)c1cccnc1 | 2.08 µM (active) | 
31 | CC1CCCCC1NC(=O)CN1CCC(O)(c2ccc3c(c2)OCO3)CC1 (configuration not stated) | 13.1 µM (active) | 
32 | O=C(NCc1ccco1)c1cc(-c2cccnc2)nc2ccc(Cl)cc12 | inactive | 
33 | Cc1cccc(-c2nc(CS(=O)CC(=O)NC(C)CCc3ccccc3)c(C)o2)c1 (configuration not stated) | inactive | 
34 | CN1C(C(=O)NCc2ccco2)CC2Cn3c(nc4ccccc43)C21 (configuration not stated) | inactive | 
35 | Cc1ccn2c(=O)nc(SCC(=O)NCc3ccc4c(c3)OCO4)nc2c1 | inactive | 
36 | O=C(COC(=O)c1ccc(N2CCCC2=O)cc1)c1ccc(OC(F)F)cc1 | inactive | 
37 | CCN(CC)CCCNC(=O)COc1ccc2oc3c(c2c1)CCCC3 | inactive | 
38 | O=C(c1ccccc1)c1ccc(C(=O)N2CCN(c3ccccc3)CC2)cc1 | inactive | 
39 | Cc1ccc(OCC(=O)N/N=C/c2ccncc2)cc1 | inactive | 
40 | CCN(CC)c1ccc(NC(=O)CN2CCN(c3ccccn3)CC2)cc1 | inactive | 
41 | CCOC(=O)c1c(C)[nH]c(C(=O)OCC(=O)c2ccc(OC)cc2OC)c1C | inactive | 
42 | CCOc1ccc2[nH]c3nc(SCC(=O)NC4CCCC4)nnc3c2c1 | inactive | 

Row | Structure (SMILES) | Potency | activity change, negative = inhibition
43 | CN(C)c1ccc(C=C2C(=O)OC3(CCCC3)OC2=O)cc1 | inactive | 
44 | CC(=O)Nc1ccc(NC(=O)CN2C(=O)COc3ccc(S(=O)(=O)N4CCCCC4)cc32)cc1 | inactive | 
45 | O=C(c1cnc(Cl)c(Cl)c1)N1CCN(S(=O)(=O)c2ccc(F)cc2)CC1 | inactive | 
46 | Cc1cccc(NC(=O)CSCC(=O)Nc2nnc(C3CC3)s2)c1 | inactive | 
47 | O=C(c1cc(COc2ccc(F)c(F)c2)on1)N1CCOCC1 | inactive | 
48 | COc1ccc(CCNC(=O)COC(=O)C2CCCCC2)cc1 | inactive | 
49 | O=C(CCC(=O)n1ncc2ccccc21)NCc1ccccc1Cl | inactive | 
50 | O=S(=O)(NC1CCCCC1N1CCCCC1)c1ccc(Cl)cc1 (configuration not stated) | inactive | 
51 | C/C(=N\NC(=O)c1ccc2ccccc2c1)c1cccnc1 | inactive | 
52 | Cc1ccc(C)c(S(=O)(=O)Nc2cccc(-n3cnnn3)c2)c1 | inactive | 
53 | O=C(O)CCC(=O)N(Cc1ccccc1)Cc1ccccc1 | inactive | 
54 | O=C(Nc1ccc2c(c1)OCO2)C1CC1(Cl)Cl (configuration not stated) | inactive | 
55 | COc1ccc2c(c1)c1nc3n(c(=O)c1n2CC(=O)Nc1ccccc1)CCS3 | inactive | 
56 | NC(=O)CSc1nnc(NC(=O)c2ccc3ccccc3c2)s1 | inactive | 
57 | COC(=O)c1ccc(C)c(NC(=O)C2CC(=O)N(C3CCCC(C)C3C)C2)c1 (configuration not stated) | inactive | 
58 | O=C(Nc1cccc(Cl)c1Cl)c1ccccc1NC(=O)C1CC=CCC1C(=O)O (configuration not stated) | 14.7 µM (active) | 
59 | Cc1cccc(C)c1NC(=O)N1CC(C)OC(C)C1 (configuration not stated) | inactive | 
60 | CN(Cc1cccc2ncccc12)C(=O)CC1C(=O)NCCN1Cc1ccc(F)cc1 (configuration not stated) | 13.1 µM (active) | 
61 | COC(=O)c1[nH]c2ccccc2c1NC(=O)CN1CCCc2ccccc21 | 3.29 µM (active) | 
62 | NC1=NC[C@@H](Cc2ccc(O)cc2)N1CC1CCCCC1 | 2.33 µM (active) | 
